PubChem BioAssay (Tox21)
Records with an inconclusive call do not appear. More than one record can exist for a structure, and the calls need not agree. Calls of active or inactive are those of the source. Calls follow the shape of the full dose curve.
% is scaled to controls: 0 for no effect and ±100 for the full control effect; potency is read from the fitted curve at half-maximal effect.

The compounds below were run against Acetylcholinesterase (Homo sapiens) (UniProt P22303) (assay: Acetylcholinesterase (AChE) small molecule antagonists: fluorescence cell-based qHTS assay (AID 1347398; also: nearly all actives have a fitted effect of over 50% in size)). Settings: SH-SY5Y cells; Potency: AChE activity; outcome: AChE activity; series mostly up to 115 µM; activity change, negative = inhibition: at the top concentration.
Sequence of Acetylcholinesterase (Homo sapiens) (P22303 whole entry, looked up): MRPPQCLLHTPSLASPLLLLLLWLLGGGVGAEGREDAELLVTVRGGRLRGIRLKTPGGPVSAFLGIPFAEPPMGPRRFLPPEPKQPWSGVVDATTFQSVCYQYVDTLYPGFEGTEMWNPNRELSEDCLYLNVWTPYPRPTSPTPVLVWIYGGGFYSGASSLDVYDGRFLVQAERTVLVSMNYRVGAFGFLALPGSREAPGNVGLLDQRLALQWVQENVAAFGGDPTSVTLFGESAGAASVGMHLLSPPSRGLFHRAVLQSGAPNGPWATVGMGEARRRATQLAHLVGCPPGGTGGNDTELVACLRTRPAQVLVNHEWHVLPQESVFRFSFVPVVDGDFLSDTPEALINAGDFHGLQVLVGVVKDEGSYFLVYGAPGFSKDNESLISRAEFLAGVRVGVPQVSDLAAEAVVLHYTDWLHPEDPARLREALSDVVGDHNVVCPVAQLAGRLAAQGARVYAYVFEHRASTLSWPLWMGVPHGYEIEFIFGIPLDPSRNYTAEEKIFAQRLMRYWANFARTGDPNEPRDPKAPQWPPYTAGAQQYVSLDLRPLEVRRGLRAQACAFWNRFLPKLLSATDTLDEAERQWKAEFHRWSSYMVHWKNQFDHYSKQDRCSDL
How it was run: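 Using neuroblastoma SH-SY5Y cells as the enzyme source, test chemicals are preincubated 30 min at 37 C; AChE-driven acetylthiocholine cleavage is then quantified by thiocholine-dependent Thiolite Green fluorescence after 40 min at room temperature.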
In the case of `Cn1cc(S(C)=O)c(=O)c2ccc(F)cc21` (centres undefined), the “activity change, negative = inhibition” value is reported as 6.03% [at 53.7 µM] (inactive). In the case of `CCCCCC1=CCCC1=O`, the Potency is reported as 22.9 µM (active) and inactive. In the case of `NC(N)=NCCN1CCCCCCC1`, the activity change, negative = inhibition is reported as 3.67% [at 0.439 µM] (inactive). For `CCCCCCCCCCCC(=O)N(C)CC(=O)O`, the Potency was “inactive”. `COC(C)(C)OC` was tested, and the “activity change, negative = inhibition” value was -0.16% (inactive). `NC(=O)c1cn(Cc2c(F)cccc2F)nn1` was tested, and the “activity change, negative = inhibition” value was 9.44% [at 53.7 µM] (inactive). In the case of `COc1cc2c(cc1N)oc1ccccc12`, the “activity change, negative = inhibition” value is reported as -8.47% (inactive). In the case of `CC(O)COc1ccccc1` (centres undefined), the Potency is reported as “inactive”. With `CS(=O)(=O)c1ccc([C@@H](O)[C@@H](CO)NC(=O)C(Cl)Cl)cc1` the Potency was “inactive”. In the case of `CCCc1ccccc1O`, the “activity change, negative = inhibition” value is reported as 1.46% (inactive). `Cc1c(C(N)=O)cc([N+](=O)[O-])cc1[N+](=O)[O-]` was tested, and the Potency was “inactive”. With `Cc1ccc2c(Cl)cc(Cl)c(O)c2n1` the “activity change, negative = inhibition” value was 2.44% [at 53.7 µM] (inactive). In the case of `CCOC(=O)CN1CCCC1=O`, the “activity change, negative = inhibition” value is reported as 3.82% [at 53.7 µM] (inactive). For `Cc1ccc(N=Nc2c(O)c(C(=O)O)cc3ccccc23)c(S(=O)(=O)O)c1`, the “activity change, negative = inhibition” value was 3.04% [at 53.7 µM] (inactive). In the case of `Cc1cc(C)cc(O)c1`, the Potency is reported as “inactive”. In the case of `CC1=CC[C@@H]2C[C@H]1C2(C)C`, the activity change, negative = inhibition is reported as 0.301% [at 23.8 µM] (inactive). `CC(CCO)CC(C)(C)C` (centres undefined) was tested, and the Potency was “inactive”. `COc1cc(S(=O)(=O)Nc2ccccc2)c(OC)cc1N` was tested, and the “activity change, negative = inhibition” value was 0.349% (inactive). `O=C(NCCN1CCOCC1)c1ccc(Cl)cc1` was tested, and the “activity change, negative = inhibition” value was 19.9% [at 53.7 µM] (inactive). In the case of `Cc1cc2nc(N)sc2cc1C`, the “activity change, negative = inhibition” value is reported as -11.7% (inactive). For `O=C[O][Al]([O]C=O)[O]C=O`, the “activity change, negative = inhibition” value was -1.75% (inactive). For `COc1cccc(OC)c1O`, the “activity change, negative = inhibition” value was 0.856% (inactive). With `CC(=O)/C=C/C1C(C)=CCCC1(C)C` (centres undefined) the “activity change, negative = inhibition” value was -4.38% (inactive). With `Cc1cc(O)c(C(C)(C)C)cc1Sc1cc(C(C)(C)C)c(O)cc1C` the “activity change, negative = inhibition” value was -11.7% (inactive). `O=[N+]([O-])c1ccc2c(c1)Cc1ccccc1-2` was tested, and the Potency was 39.9 µM (active) and inactive. `CC(=O)Nc1c(I)cc(I)c(C(=O)O)c1I` was tested, and the “activity change, negative = inhibition” value was 10.5% [at 53.7 µM] (inactive). In the case of `C[C@]12CC[C@@H]3c4ccc(O)cc4CC[C@H]3[C@@H]1C[C@@H](O)[C@@H]2O`, the Potency is reported as “inactive”. With `CCCCCCCCS(=O)(=O)O` the “activity change, negative = inhibition” value was 9.22% (inactive). With `COC(=O)/C=C(\C)CCC=C(C)C` the “activity change, negative = inhibition” value was 0.0972% (inactive). In the case of `CC(=O)Oc1ccc(C2(c3ccc(OC(C)=O)cc3)C(=O)Nc3ccccc32)cc1`, the “activity change, negative = inhibition” value is reported as 13.7% [at 53.7 µM] (inactive). For `CNC(=O)Nc1ccc(Cl)c(Cl)c1`, the “activity change, negative = inhibition” value was -7.46% (inactive). In the case of `C=CC(=O)CCCCC`, the “activity change, negative = inhibition” value is reported as 0.0383% (inactive). With `COc1ccc([C@@H]2CC(=O)c3c(O)cc(O[C@@H]4O[C@H](CO[C@@H]5O[C@@H](C)[C@H](O)[C@@H](O)[C@H]5O)[C@@H](O)[C@H](O)[C@H]4O)cc3O2)cc1OC` the Potency was “inactive”. In the case of `CC1=CC(=O)c2ccccc2C1=O`, the Potency is reported as “inactive”. For `CCCCN(CCCC)CCCCCCN(CCCC)CCCC`, the “activity change, negative = inhibition” value was 5.22% (inactive). For `CCCCCCCCSCCO`, the “activity change, negative = inhibition” value was -0.263% (inactive). For `Cc1c(Cn2ccnc2)c2ccccc2n1CCC(=O)O`, the “activity change, negative = inhibition” value was 6.32% [at 53.7 µM] (inactive). `Cc1ncsc1CCO` was tested, and the “activity change, negative = inhibition” value was -0.242% (inactive). For `CCC(C(=O)O)c1ccc(N2Cc3ccccc3C2=O)cc1` (centres undefined), the “activity change, negative = inhibition” value was 3.96% [at 53.7 µM] (inactive).
